Source: PubChem BioAssay AID848 (Columbia University Molecular Screening Center, 2007)
The campaign covered roughly 93,000 compounds. About 160 (0.17%) were called active.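 The calls were made as follows: active = cell count reduction exceeding the screen mean by over 5 SD, scaled to untreated wells per plate (cut at about 78% in these data); inactive = the rest.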 Shown is part of a subset that was picked to be rich in actives.

assay: HUVEC nuclei count loss under TNFa – imaging, Hoechst nuclei count, cytotoxicity control for VCAM1 expression modulator project, primary screen (AID 848); details: HUVEC TNFalpha-stimulated, at 2 µM, stronger effect = higher value;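 also: cells counted after 24 h of TNF alpha exposure following the 1 h pretreatment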

Compound	cell count reduction
Cc1ccc(NC(=S)NCCN2CCOCC2)cc1	-14.3% (inactive)
CCc1ccc(C(=O)CSc2nnc(C)c(=O)[nH]2)cc1	-4.6% (inactive)
Clc1ccc(-n2nnnc2CN2CCCCC2)cc1Cl	-12.5% (inactive)
O=C(/C=C/c1ccco1)Nc1ccc(Oc2ccccc2)cc1	-16.8% (inactive)
CC1CC(C)CN(C(=O)CSc2nnc(CSc3ncccn3)n2C)C1 (centres undefined)	-24.8% (inactive)
CC(C)(C)c1ccc(OC2=CS(=O)(=O)c3ccccc32)cc1	-12% (inactive)
COc1ccc(C)cc1NC(=O)CCC(=O)Nc1nnc(C(F)(F)F)s1	-16% (inactive)
COc1cc(/C=N/O)cc(Br)c1OS(=O)(=O)c1ccc(C)cc1	-20% (inactive)
O=C(NCc1cccnc1)c1cccnc1Sc1ccc(Cl)cc1	-20.6% (inactive)
O=C(Cc1ccc(S(=O)(=O)N2CCOCC2)s1)NCCC(c1ccccc1)c1ccccc1	-20.2% (inactive)
c1ccc(CSc2ncnc3c2sc2nc(N4CCOCC4)c4c(c23)CCCC4)cc1	-21.4% (inactive)
Cc1n[nH]c(=S)n1/N=C/c1ccc(Br)o1	-5.8% (inactive)
O=C(Nc1ccccc1Cl)O/N=C(/c1ccccc1)c1ccccn1	9.5% (inactive)
O=C(CNC(=O)OCc1ccccc1)Oc1cc2oc(=O)cc(-c3ccccc3)c2cc1Cl	0% (inactive)
Cc1c(NC(=O)/C=C/C(=O)O)cccc1[N+](=O)[O-]	-2.4% (inactive)
CC(=O)N1CCc2cc(S(=O)(=O)Nc3ccccc3N3CCN(C)CC3)ccc21	-25.4% (inactive)
O=C(CCCN1C(=O)c2ccccc2C1=O)Oc1ccc(Cl)cc1	-17.1% (inactive)
CN1/C(=c2/s/c(=C3/C(=O)N(c4ccccc4)NC3=Nc3ccccc3)n(C)c2=O)C(C)(C)c2ccccc21	3.8% (inactive)
CCOC(=O)c1nc(C)n(-c2ccc(Cl)cc2Cl)n1	-3.8% (inactive)
Cc1ccc2nc(Nc3ccccc3O)nc(-c3ccccc3)c2c1	-13.2% (inactive)
O=C(NCC1CCCO1)/C(=C\c1ccco1)NC(=O)c1ccccc1 (centres undefined)	4.8% (inactive)
CN(C(=O)CC(NC(=O)c1ccccc1)(c1ccccc1)c1ccccc1)c1ccccc1	3.7% (inactive)
COC(=O)CNC(=O)c1ccccc1[N+](=O)[O-]	-19.5% (inactive)
CCCNS(=O)(=O)c1ccc2c(c1)CCCN2C(C)=O	100% (active)
COc1ccc(/C=C(\NC(=O)c2ccc(OC)c(OC)c2)C(=O)NCCc2c[nH]c3ccccc23)cc1	-3.8% (inactive)
N#Cc1ccccc1CN1C(=O)S/C(=C/c2cccn2-c2cccc(C(=O)O)c2)C1=O	7.4% (inactive)
O=C(CCC(=O)OCc1cccc(C(=O)Oc2ccccc2)c1)Nc1cccc2ccccc12	-13% (inactive)

Compound	cell count reduction
CC(C)(CCl)C(=O)Nc1ccc(Sc2ccc(F)cc2)cc1	-6.3% (inactive)
O=C(NNS(=O)(=O)c1ccc(Cl)cc1)C1CCN(Cc2ccccc2)CC1	-18.3% (inactive)
CC1(C)Cc2c(sc3nc(SCC(=O)NCc4ccccc4)n(-c4ccccc4)c(=O)c23)CS1	-2.4% (inactive)
CN(C)/C=C/C(=O)c1ccccc1F	-9% (inactive)
CSCc1cc(N(C)C)nc(SCc2ccc(Cl)cc2Cl)n1	-3% (inactive)
C/C(=N\NS(=O)(=O)c1cccc([N+](=O)[O-])c1)c1cc2ccccc2o1	-56% (inactive)
Cc1cc(C)c2nc(NC(=O)c3ccc4c(c3)OCO4)sc2c1	-4.3% (inactive)
Cc1cc2c(cc1C)N(C(=O)CN1C(=O)c3ccccc3C1=O)C(C)(C)c1ssc(=S)c1-2	-9.3% (inactive)
Cc1ccc(CNC(=O)CCNC(=O)Cn2ccc3ccccc3c2=O)cc1	-15.5% (inactive)
COc1ccc(/C=N/Nc2nc3ccccc3c(=O)[nH]2)cc1	18.9% (inactive)
O=C(CSc1ccc(/C=N/NC(=O)c2cccc(F)c2)o1)Nc1ccccc1	-19.1% (inactive)
COc1cccc(NC(=O)Cc2ccc(C)cc2)c1	-6.5% (inactive)
O=C(Nc1ccccc1)c1ccc2nsnc2c1	5.4% (inactive)
COc1ccc(NS(=O)(=O)c2ccc(NC(=S)NC(=O)CC(C)C)cc2)cc1	-22.5% (inactive)
Cc1ccc(NC(=O)CN2CCc3ccccc3C2)cc1	-11.7% (inactive)
C/C(=N\NS(=O)(=O)c1ccc(Br)cc1)c1cccs1	-23.7% (inactive)
CCOC(=O)/C(=C\c1ccc([N+](=O)[O-])cc1)C(=O)c1cc(C(C)=O)c(Nc2ccccc2)s1	5.8% (inactive)
CCC(C)n1c(-c2cc(OC)c(OC)c(OC)c2)nc2nc3ccccc3nc21 (centres undefined)	5.6% (inactive)
O=C(c1ccccc1)C(Cn1cncn1)C(Sc1ccccc1)c1ccccc1 (centres undefined)	-17.7% (inactive)
CC(C(=O)Nc1ccc(F)c(F)c1F)N1CCCCCC1 (centres undefined)	0% (inactive)
CC(=O)N1CCCc2cc(S(=O)(=O)CCC(=O)N3CCN(c4ccccc4)CC3)ccc21	-22.4% (inactive)
O=C(Nc1cc(C(F)(F)F)ccc1Cl)c1cc2nc3c(c(C(F)(F)F)n2n1)CCCC3	-32.1% (inactive)
Cc1cc([N+](=O)[O-])c(N2CCC[C@@H]2C(=O)O)c([N+](=O)[O-])c1	-11.9% (inactive)
COc1ccc2c(Cl)c(C(=O)NCc3ccco3)sc2c1	-12% (inactive)
Cc1ccc(C)c(NC(=O)C2Cc3ccccc3CN2C(=O)OCc2ccccc2)c1 (centres undefined)	-19.8% (inactive)
Cc1nnc(NC(=O)CSc2nc(C3CCCCC3)nc3ccccc23)s1	-7.9% (inactive)
O=S(=O)(N/N=C\c1cccn1-c1ccccc1)c1ccc2ccccc2c1	-15.3% (inactive)
